14 molecules from the supplement of paper PMC6763611 can be followed below.

The structures appear in SMILES notation.

In the first experiment the test system is Plasmodium falciparum NF54. Briefly: growth inhibition relative to untreated control; higher = more inhibition. Particulars: 1 µM; minimal medium (MM); 72 h. Put shortly: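 P. falciparum NF54 ring stages (1% hematocrit, 1% parasitemia, 100 μL/well in 96-well half-area dark plates) were exposed for 72 h at 37 °C to single 5 μM or 1 μM doses of Pathogen Box compounds. The medium was minimal RPMI or minimal RPMI plus chorismate end-products (2.2 μM folate, 7.3 μM pABA, 7.3 μM pHBA, 111 μM tyrosine, 90 μM phenylalanine, tryptophan). Growth inhibition was read by SYBR Green, normalised to untreated controls, with uninfected erythrocytes as background.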
For `CO/C=C(/C(=O)OC)c1ccccc1Oc1cc(Oc2ccccc2C#N)ncn1`, the growth inhibition came to 94.7%.

For the molecule `CC1COC(Cn2cncn2)(c2ccc(Oc3ccc(Cl)cc3)cc2Cl)O1` (configuration not stated), the growth inhibition was 38.1%.

`Cc1nn(Cc2ccccc2)c(Cl)c1C(=O)NC1CCCCCC1` yielded a growth inhibition of under 0%.

Molecule `CC1(C)OB(O)c2ccc(C3=NOC(c4cc(Cl)c(F)c(Cl)c4)(C(F)(F)F)C3)cc21` (configuration not stated) displayed a growth inhibition of 48.1%.

`CO[C@@H]1CN(c2ccc(C#CC3(O)CN4CCC3CC4)c(Cc3ccccc3)n2)C[C@H]1O` (some centres not stated) displayed a growth inhibition of under 0%.

In the case of `Cc1cc(C2=NOC(c3cc(Cl)c(F)c(Cl)c3)(C(F)(F)F)C2)ccc1C(=O)NCc1ccc2c(c1)C(C)(C)OB2O` (configuration not stated), the growth inhibition is under 0%.

In turn, `CO/N=C(\C(=O)OC)c1ccccc1CO/N=C(\C)c1cccc(C(F)(F)F)c1` registered a growth inhibition of 96.6%.

The molecule `O=C1O[C@@H](CO)CN1c1cc(F)c(C2=CCN(Cc3ccccc3)CC2)c(F)c1` displayed a growth inhibition of 23.4%.

The molecule `CC(C)(C)C(O)C(Oc1ccc(-c2ccccc2)cc1)n1cncn1` (configuration not stated) returned a growth inhibition of 5.38%.

Consider `Cc1cccc(C(=O)Nc2ccnc(N(C)C3CCN(CC(C)C)CC3)c2)c1`, for which the growth inhibition turned out to be 61.7%.

The molecule `Nc1c2c(nc3sc4c(c13)CCCC4)CCCC2` returned a growth inhibition of 13.8%.

Molecule `O=C1O[C@@H](COc2ccon2)CN1c1cc(F)c(C2=CCN(Cc3ccccc3)CC2)c(F)c1` had a growth inhibition of under 0%.

In turn, `Cc1nn(C)c(C)c1NS(=O)(=O)c1c(Cl)cc(-c2ccnc(N3CCNCC3)c2)cc1Cl` returned a growth inhibition of 79.5%.

Take `CCc1nn(C)c(C(=O)NCc2ccc(Oc3ccc(C)cc3)cc2)c1Cl`: the growth inhibition was found to be 3.68%.

Staying with this experiment, now noted: 5 µM; MM + chorismate end-products (CM screening medium); 72 h.
Take `CO/C=C(/C(=O)OC)c1ccccc1Oc1cc(Oc2ccccc2C#N)ncn1`: the growth inhibition is 90.4%.

For `CC1COC(Cn2cncn2)(c2ccc(Oc3ccc(Cl)cc3)cc2Cl)O1` (configuration not stated), the growth inhibition came out at 67.8%.

Turning to `Cc1nn(Cc2ccccc2)c(Cl)c1C(=O)NC1CCCCCC1`, the growth inhibition is under 0%.

Take `CC1(C)OB(O)c2ccc(C3=NOC(c4cc(Cl)c(F)c(Cl)c4)(C(F)(F)F)C3)cc21` (configuration not stated): the growth inhibition was determined as 53.9%.

Take `CO[C@@H]1CN(c2ccc(C#CC3(O)CN4CCC3CC4)c(Cc3ccccc3)n2)C[C@H]1O` (some centres not stated): the growth inhibition was 42.8%.

`Cc1cc(C2=NOC(c3cc(Cl)c(F)c(Cl)c3)(C(F)(F)F)C2)ccc1C(=O)NCc1ccc2c(c1)C(C)(C)OB2O` (configuration not stated): the growth inhibition was 40.8%.

On to `CO/N=C(\C(=O)OC)c1ccccc1CO/N=C(\C)c1cccc(C(F)(F)F)c1`, for which the growth inhibition was determined as 91.5%.

As to `O=C1O[C@@H](CO)CN1c1cc(F)c(C2=CCN(Cc3ccccc3)CC2)c(F)c1`, the growth inhibition turned out to be 45%.

In the case of `CC(C)(C)C(O)C(Oc1ccc(-c2ccccc2)cc1)n1cncn1` (configuration not stated), the growth inhibition was under 0%.

With `Cc1cccc(C(=O)Nc2ccnc(N(C)C3CCN(CC(C)C)CC3)c2)c1`, the growth inhibition was determined as 94.8%.

For `Nc1c2c(nc3sc4c(c13)CCCC4)CCCC2`, the growth inhibition is 52.3%.

Take `O=C1O[C@@H](COc2ccon2)CN1c1cc(F)c(C2=CCN(Cc3ccccc3)CC2)c(F)c1`: the growth inhibition stood at 54.4%.

As to `Cc1nn(C)c(C)c1NS(=O)(=O)c1c(Cl)cc(-c2ccnc(N3CCNCC3)c2)cc1Cl`, the growth inhibition was 84.1%.

Regarding `CCc1nn(C)c(C(=O)NCc2ccc(Oc3ccc(C)cc3)cc2)c1Cl`, the growth inhibition is under 0%.

Staying with this experiment, now noted: 5 µM; minimal medium (MM); 72 h.
With `CO/C=C(/C(=O)OC)c1ccccc1Oc1cc(Oc2ccccc2C#N)ncn1`, the growth inhibition was found to be 92.2%.

As for `CC1COC(Cn2cncn2)(c2ccc(Oc3ccc(Cl)cc3)cc2Cl)O1` (configuration not stated), the growth inhibition stood at 33.6%.

In turn, `Cc1nn(Cc2ccccc2)c(Cl)c1C(=O)NC1CCCCCC1` gave a growth inhibition of under 0%.

`CC1(C)OB(O)c2ccc(C3=NOC(c4cc(Cl)c(F)c(Cl)c4)(C(F)(F)F)C3)cc21` (configuration not stated) registered a growth inhibition of 11.9%.

For the molecule `CO[C@@H]1CN(c2ccc(C#CC3(O)CN4CCC3CC4)c(Cc3ccccc3)n2)C[C@H]1O` (some centres not stated), the growth inhibition stood at 9.06%.

In the case of `Cc1cc(C2=NOC(c3cc(Cl)c(F)c(Cl)c3)(C(F)(F)F)C2)ccc1C(=O)NCc1ccc2c(c1)C(C)(C)OB2O` (configuration not stated), the growth inhibition amounted to 10.9%.

Molecule `CO/N=C(\C(=O)OC)c1ccccc1CO/N=C(\C)c1cccc(C(F)(F)F)c1` showed a growth inhibition of 91.8%.

Molecule `O=C1O[C@@H](CO)CN1c1cc(F)c(C2=CCN(Cc3ccccc3)CC2)c(F)c1` yielded a growth inhibition of 49.9%.

In the case of `CC(C)(C)C(O)C(Oc1ccc(-c2ccccc2)cc1)n1cncn1` (configuration not stated), the growth inhibition was under 0%.

The molecule `Cc1cccc(C(=O)Nc2ccnc(N(C)C3CCN(CC(C)C)CC3)c2)c1` gave a growth inhibition of 92.4%.

With `Nc1c2c(nc3sc4c(c13)CCCC4)CCCC2`, the growth inhibition came to 13.1%.

Consider `O=C1O[C@@H](COc2ccon2)CN1c1cc(F)c(C2=CCN(Cc3ccccc3)CC2)c(F)c1`, for which the growth inhibition came to 28.6%.

For `Cc1nn(C)c(C)c1NS(=O)(=O)c1c(Cl)cc(-c2ccnc(N3CCNCC3)c2)cc1Cl`, the growth inhibition was found to be 89.6%.

`CCc1nn(C)c(C(=O)NCc2ccc(Oc3ccc(C)cc3)cc2)c1Cl` yielded a growth inhibition of under 0%.
